Source: the supplement of paper PMC6555819

What was measured:
Test in all cases: PBM binding z-score (relative to random genomic background probes); higher = stronger binding; sequences stand for … in GC…GCGATTGACAGCGTAGAATGAAGG
[1] = test system: FXR:RXRa (NR concentration 270 nM, RXRa partner concentration 90 nM)
How it was run: (§1)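 Ligand-free nuclear receptor dimers were applied to custom Agilent 4×180K protein-binding microarrays whose double-stranded probes carried direct-repeat seeds, single-nucleotide variants, half-site ablations and random human genomic background sequences in 34-nt variable regions. Incubation lasted 1 h. Binding z-scores were computed against the random background probes from regression-normalized fluorescence.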

[2] = test system: LXRa:RXRa (NR concentration 270 nM, RXRa partner concentration 90 nM)
How it was run: as §1

[3] = test system: LXRa homodimer (NR concentration 270 nM)
How it was run: as §1

[4] = test system: LXRb:RXRa (NR concentration 270 nM, RXRa partner concentration 90 nM)
How it was run: as §1

[5] = test system: LXRb homodimer (NR concentration 270 nM)
How it was run: as §1

[6] = test system: PPARa:RXRa (NR concentration 270 nM, RXRa partner concentration 90 nM)
How it was run: as §1

[7] = test system: PPARg:RXRa (NR concentration 180 nM, RXRa partner concentration 90 nM)
How it was run: as §1

[8] = test system: PPARg:RXRa 270nM:90nM, anti-RXR (NR concentration 270 nM, RXRa partner concentration 90 nM)
How it was run: as §1

[9] = test system: PPARg:RXRa 30nM:10nM, anti-RXR (NR concentration 30 nM, RXRa partner concentration 10 nM)
How it was run: as §1

[10] = test system: PPARg:RXRa 90nM:30nM, anti-RXR (NR concentration 90 nM, RXRa partner concentration 30 nM)
How it was run: as §1

[11] = test system: PPARg:RXRa DBDmut IVT, anti-RXR (DBD mutation: RXRa K156A/R161A, NR concentration 270 nM, RXRa partner concentration 90 nM)
How it was run: as §1

[12] = test system: PPARg:RXRa IVT, anti-PPARg (NR concentration 270 nM, RXRa partner concentration 90 nM)
How it was run: as §1

[13] = test system: PPARg DBDmut:RXRa IVT, anti-PPARg (DBD mutation: PPARg1 K132A/R137A, NR concentration 270 nM, RXRa partner concentration 90 nM)
How it was run: as §1

[14] = test system: PPARg DBDmut IVT, anti-PPARg (DBD mutation: PPARg1 K132A/R137A, NR concentration 270 nM)
How it was run: as §1

[15] = test system: PPARg homodimer (NR concentration 180 nM)
How it was run: as §1

[16] = test system: PXR:RXRa (NR concentration 270 nM, RXRa partner concentration 90 nM)
How it was run: as §1

[17] = test system: PXR homodimer (NR concentration 270 nM)
How it was run: as §1

[18] = test system: RARa:RXR (NR concentration 270 nM, RXRa partner concentration 90 nM)
How it was run: as §1

[19] = test system: RARa homodimer (NR concentration 270 nM)
How it was run: as §1

[20] = test system: RARb:RXRa (NR concentration 270 nM, RXRa partner concentration 90 nM)
How it was run: as §1

Sequence	PBM binding z-score [1]	PBM binding z-score [2]	PBM binding z-score [3]	PBM binding z-score [4]	PBM binding z-score [5]	PBM binding z-score [6]	PBM binding z-score [7]	PBM binding z-score [8]	PBM binding z-score [9]	PBM binding z-score [10]	PBM binding z-score [11]	PBM binding z-score [12]	PBM binding z-score [13]	PBM binding z-score [14]	PBM binding z-score [15]	PBM binding z-score [16]	PBM binding z-score [17]	PBM binding z-score [18]	PBM binding z-score [19]	PBM binding z-score [20]
TGTAAAAGTTCAAAGGTAACGTAAGTATCCACAC	6.54	6.21	4.26	4.37	1.88	5.54	6.22	6.14	3.76	5.5	0.163	2.72	1.6	1.19	2.18	5.02	2.34	5.42	1.74	4.85
CCTAGTTGGTCAAGGTCACACAGGCTATAGGTAC	4.41	4.07	1.88	3.56	0.583	4.31	3.32	3.88	1.62	2.62	2.08	3.64	0.89	0.538	3.81	4.67	3.92	4.96	2.03	4.34
TTTTGTAGATCAGCAGGTTAAGAAAGCTGGCCAA	-0.421	-0.315	-0.236	0.141	-0.319	0.634	-0.106	0.922	0.508	0.797	0.508	1.04	-0.105	0.632	0.357	0.0195	-0.117	0.084	0.0423	0.0903
ACTATTGGTTGACTTAGGGCAACCGATACGACGC	0.0585	0.381	-0.0343	0.201	0.546	0.0767	0.718	0.153	0.181	0.103	-0.408	0.507	0.7	0.813	-0.419	0.245	-0.0405	0.77	-0.0341	0.653
TCTTGCAGATCAGCAGGTTAAGAAAGCTGGCCAA	-0.157	-0.083	-0.809	-0.061	-1.04	0.615	-0.601	0.866	1.59	1.15	0.806	-0.167	-1.23	-0.975	-0.869	-0.219	-1.1	0.16	-1.56	0.155
TCTTGTAGATCAACAGGAGGTTAAGAGAGATCGA	-0.193	1.14	-0.121	0.527	-0.544	1.3	0.126	1.38	2.38	1.73	1.53	0.53	0.135	-0.105	-0.206	0.838	-0.445	0.613	-0.275	0.493
GCATATAGGTAATACAAGGTGAAAGCCCGATTGT	1.68	1.95	0.224	0.494	-0.242	1.56	1.34	1.08	0.375	0.952	4.04	3.27	1.21	0.358	0.757	0.437	-0.12	0.973	0.0827	0.234
